# Screening data deposited in PubChem by National Center for Advancing Translational Sciences (NCATS).
# A selection: hits, their analogues and other compounds. The true share with any hit is near 21%.
# HCV inh – HCV inhibition; Huh7.5.1 HCVcc-Cre infection, luciferase reporter, 44 h; Potency, µM (titrated, usually from 41.8 µM), for inactives: at the top dose activity change, negative = inhibition, actives largely listed as inhibitors; 340,000 tested, 3.4% active; AID 651820; note: potency is the fitted concentration of half-maximal effect; % is set by controls: 0 for no effect and ±100 for the full control effect
#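 A cell-based infection assay in which seeded cells (1,000 per well) receive test compound after 4 h, are inoculated with HCVcc-Cre at approximately 0.5 moi, and are incubated 44 h before luminescence detection.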
# Pf growth 96h – P. falciparum growth inhibition at 96 hour, primary screen for plastid delayed-death inhibitors. P. falciparum luciferase reporter growth, 96 h. Potency, µM (highest dose often 28.7 µM), without a hit: at the top dose activity change, negative = inhibition, usual class: inhibitors. 320,000 tested, 6.9% active. AID 504834; note: potency is the fitted concentration of half-maximal effect; % is set by controls: 0 for no effect and ±100 for the full control effect
#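 Plates of compound plus infected erythrocytes (2% hematocrit, 0.05% parasitemia final) incubate 96 hours, 37 C, 5% CO2. Detection reagent added; reduced luminescence from the parasites' luciferase reporter flags inhibition.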
# HCMV inh – human cytomegalovirus inhibition | HFF cells, HCMV-luciferase reporter, 72 h; active compounds read low | activity change, negative = inhibition, % at 57.5 µM | 410,000 tested, 4.5% active | AID 1259415; in the data active = activity change below about -60%; inconclusive = no clear call, values can overlap the other calls; inactive = above about -39%; note: % is set by controls: 0 for no effect and ±100 for the full control effect
#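 Human foreskin fibroblasts infected with luciferase-reporter HCMV at MOI 1 PFU/cell, compounds at two doses. Luciferase measured 72 h post infection; normalized to buffer-only basal and Salinomycin (10uM) controls.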
# Pf growth 48h – inhibits P. falciparum growth in the first generation, 48 h; P. falciparum luciferase growth in erythrocytes, 48 h; Potency, µM (doses to about 28.7 µM), for inactives: at the top dose activity change, negative = inhibition, usual class: inhibitors; 310,000 tested, 5.9% active; AID 504832; note: potency is the fitted concentration of half-maximal effect; % is set by controls: 0 for no effect and ±100 for the full control effect
#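 Cell-based growth assay: transgenic P. falciparum expressing firefly luciferase, cultured in red cells within RPMI 1640 containing 0.5% w/v Albumax, 24 mM bicarbonate and gentamycin. A drop in luciferase activity indicates inhibition.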
# Shiga inhibitor – Shiga toxin inhibition | Vero cells, Shiga toxin protein synthesis inhibition reporter | 290,000 tested, 9.2% active | inhibition, % at 38.7 µM | AID 2315; in the data active = inhibition mostly above about 28%, no sharp cut-off; inactive = mostly below about 43%; note: 0% is about no effect
# Cycloheximide cs – counter-screen hit for Shiga toxin inhibitors, cycloheximide | cell reporter, cycloheximide protein synthesis inhibition counterscreen | max response, % | 300,000 tested, 12% active; in the data active = max response mostly above about 13%, no sharp cut-off; inactive = mostly below about 14%; note: read at 38.3 µM for the half of the compounds with a filed dose; 0% is about no effect
# * = called active by the depositor; i = inactive; ? = inconclusive; . = not tested or not shown; + = active, no number; ! = not active in a repeat; [ ] = dose if it differs, or a comment. Unless noted, calls come from the whole dose curve; as a rule, active = well fitted inhibition curve with a large enough effect; inconclusive = small, poorly fitted or top-dose-only effect, or another doubt; inactive = no such curve, though single readings can be large or run the other way.
SMILES,HCV inh,Pf growth 96h,HCMV inh,Pf growth 48h,Shiga inhibitor,Cycloheximide cs
O=C(Cc1cccs1)NCc1cccc(Cl)c1,-3.5%,7.9%,15.5,78.9%,88.7*,41.3*
Cc1nc(-c2ccc(Cl)cc2)sc1C1(C)CC(c2cccc([N+](=O)[O-])c2)=NO1 (centres undefined),10.9%,57.4%,36.9,0.8%,16.7,18.2*
CCC(c1nnnn1C(C)(C)CC)N(CCCO)Cc1cc2cc(C)cc(C)c2[nH]c1=O (centres undefined),4.3%,10.4µM*,10.0,8.28µM*,-10.9,-2.0
CN(C)Cc1nnnn1-c1cccc(-n2nnnc2CN(C)C)c1,2.8%,36.3%,12.9,24.4%,0.9,-0.9
Cc1ccc(C2=CC(C)(c3ccc(C)cc3)Nc3nc(C(F)(F)F)nn32)cc1 (centres undefined),?,?,-22.6,?,-5.9,-1.5
CC1CCN(CC2CCN(C(=O)Nc3ccc(Br)cc3F)CC2)CC1,.,.,-22.7,.,.,.
Cc1ccc(NS(=O)(=O)c2ccc3c(c2)oc(=O)n3C)cc1F,-2.8%,?,?,.,-15.5,-5.8
O=C(Cc1cccs1)NCc1cccc(CNC(=O)Cc2cccs2)c1,-0.3%,64.3%,-5.2,-10.8%,-10.6,-3.1
Cc1ccc(-c2nc3ccccc3s2)cc1S(=O)(=O)N1CCCC1,?,?,-36.6,.,43.5,29.9*
Fc1ccc(F)c(C2=NNC(=NCC3CCCO3)SC2)c1 (centres undefined),-2.8%,-21.2%,293.4,?,131.2*,33.0*
CCOC(=O)N1C2C=C(C)[C@@H]2[C@@H]2CC(=O)N21 (some centres undefined),7.9%,-10.2%,10.3,-12.2%,-2.3,-0.4
COc1ccccc1CNC(=O)c1ccc(Cn2c(SCc3ccccc3)nc3cccnc32)cc1,.,.,-17.3,.,.,.
CC(C)C(NC(=O)c1ccc(C(C)(C)C)cc1)C(=O)NCC1(N(C)C)CCCCC1 (centres undefined),4.3%,?,-27.3,-25.2%,-5.5,-3.9
O=C1CCC[C@H]2[C@@H](Cc3ccccc3)[C@@H](NCc3cccs3)CC[C@]23CCCN13,.,.,-10.6,.,.,.
Cc1c(NC(=O)c2ccccc2NC(=O)c2ccccc2)cccc1C(=O)O,30.2%,0.0%,6.0,11.7%,-3.5,-3.3
O=C(Nc1cccnc1Cl)c1cc(-c2ccc(O)cc2)on1,-6.0%,-19.7%,49.2,40.4%,72.6*,24.7*
CC1=C(C(=O)Nc2ccc(Cl)cc2)C(c2ccc(C(F)(F)F)cc2)n2nnnc2N1 (centres undefined),.,.,-10.4,.,.,.
CC(Oc1ccc2c(-c3ccccc3)cc(=O)oc2c1)C(=O)NCC1CCC(C(=O)O)CC1 (centres undefined),?,3.29µM*,-21.7,5.22µM*!,12.2,-3.5
Cc1cc(CNC(=O)c2cccnc2Cl)c2ccccc2n1,16.0%,27.0%,5.7,25.1%,31.4,-4.9
COc1cccc(-c2cc(C(=O)Nc3cccnc3)c3ccccc3n2)c1,-21.3%,?,5.0,3.7µM*,-9.0,12.4
Cc1ccsc1C(=O)NNC(=O)CCN1CCN(c2ccccc2)CC1,3.5%,42.4%,-27.1,26.4%,.,.
COc1cc2c(cc1OC)C1O[C@](c3ccsc3)(C2)Oc2cc(-c3ccccc3)oc(=O)c21,.,1.51µM*,.,?,i,-1.0
C/C(CCN1CCCCc2nc(C)c(C)cc21)=N\O[C@@H](C)CN1CCCCc2nc(C)c(C)cc21,-1.2%[8.37 µM],11.7µM*,.,13.1µM*,-2.7,-4.0
O=c1cc(CN2CCN(C/C=C/c3ccccc3)CC2)c2cc(O)c(-c3ccccc3)cc2o1,?,1.04µM*,-5.0,0.928µM*,-8.6,-2.0
O=C(CN(Cc1ccc2c(c1)OCO2)C(=O)CNS(=O)(=O)c1ccccc1)NCc1ccco1,-14.2%,2.33µM*,-9.5,20.1%,-6.7,-0.8
SMILES,HCV inh,Pf growth 96h,HCMV inh,Pf growth 48h,Shiga inhibitor,Cycloheximide cs
C[C@@H]1CN([C@H](C)CO)C(=O)CCCn2cc(nn2)CO[C@H]1CN(C)S(=O)(=O)c1ccc(Cl)cc1,.,.,-6.5,.,.,.
O=C1CCN(Cc2ccccc2)N1,13.0%,39.2%,-2.3,19.5%,3.3,1.3
Cc1ccc(C)n1-c1nnc(N2CCCC(C(=O)Nc3ccccc3Br)C2)s1 (centres undefined),.,.,19.3,.,.,.
Cc1ccc(Cl)cc1NC(=O)COC(=O)CC(C)(C)CC1=NS(=O)(=O)c2ccccc2N1,.,.,17.2,.,.,.
COc1ccc(N=Nc2ccc(O)c3ncccc23)cc1,?,0.522µM*,+,0.586µM*,5.9,5.0
O=C(Cn1c2[n+](c3ccc(C(F)(F)F)cc31)CCCCC2)Nc1ccccc1,?,?,-16.9,?,8.9,-3.1
CCn1ccc2c(OCC(=O)NCc3ccccc3)cccc2c1=O,.,.,18.6,.,.,.
O=c1c(Cl)c(Nc2cccc(Cl)c2)cnn1-c1nc2ccccc2s1,3.5%,69.1%,13.8,270.0%,68.7*,88.0*
COc1ccccc1OC(C)C(=O)N1CCc2ccccc21 (centres undefined),17.1%,-5.4%,-1.7,10.4µM*,.,.
COc1ccc(/C=N/Nc2ccc(C(=O)O)cc2)c(OC)c1OC,23.7%,?,19.6,-10.7%,79.9*,47.2*
COC(=O)c1nnn(CC(=O)Nc2ccc(Br)c(C)c2)c1N,.,.,41.2,.,.,.
CCCC(=O)Nc1ccc(Sc2ccc([N+](=O)[O-])cc2)cc1,?,14.7µM*,-75.1*,11.7µM*,-3.7,-0.6
O=C1NC(=O)C(CSc2ccccc2)(c2ccccc2)N1 (centres undefined),1.4%,.,-10.5,.,.,.
Cc1ccc(-c2cc(C(=O)NCCc3ccc(S(N)(=O)=O)cc3)c3ccccc3n2)cc1,?,?,22.8,?,40.6,17.4*
CCN(Cc1ccccc1)C(=O)Cn1cc(S(=O)(=O)Cc2cccc(Cl)c2)c2ccccc21,.,.,0.0,.,.,.
CCCCOc1ccc(C(=O)NNC(=S)NC(=O)CC)cc1,?,?,.,6.57µM*,29.1,2.0
COc1ccccc1[N+](=O)[O-],?,33.8%,-6.2,25.8%,.,.
COc1ccc(/C=C2\SC(=S)N(CCCC(=O)N3CCN(C)CC3)C2=O)cc1,15.6%,?,-77.3*,?,-2.8,0.5
CCOCCCNS(=O)(=O)c1ccc(NC(=O)N2c3ccccc3Sc3ccccc32)cc1,?,11.7µM*,-19.2,?,-8.8,2.5
COc1ccccc1CN1CC(C(=O)NC2CCOCC2)CCC1=O (centres undefined),17.7%,-20.1%,-16.9,-7.8%,14.6,8.9
CCOC(=O)C[C@@H]1OC[C@H](C)N1S(=O)(=O)c1ccc(C)cc1,.,.,17.7,.,.,.
COCCNC(=O)c1ccccc1NC(=O)C1COc2ccccc2O1 (centres undefined),2.7%,?,17.8,-2.7%,13.0,-3.1
COc1cccc(C(=O)NC(=NCCc2c[nH]c3ccc(OC)cc23)Nc2nc(C)cc(C)n2)c1,.,.,-30.7,.,.,.
Cc1cc(NCCCN2CCOCC2)n2nc(C)c(-c3ccc(F)cc3)c2n1,?,-13.0%,-1.6,7.38µM*,10.3,8.1
